DENV2 CPE rescue: inhibitors of DENV2 cytopathic effect; DENV2-infected cells, cytopathic effect rescue, plate reader; CPE inhibition, % at 9.99 µM; 1.7% of 350,000 active; AID 651640; in the data active = CPE inhibition above about 20%, passing the limit was not always enough; inconclusive = no clear call, values can overlap the other calls; tested in BHK-21 cells
Rtt109 Vps75: C. albicans Rtt109 histone acetyltransferase inhibition | Q5AAJ8 | purified Rtt109/Vps75, ThioGlo CoA-SH fluorescence, 4 h | inhibition, % at 34.9 µM | 0.16% of 330,000 active | AID 540336;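 active = inhibition of at least 50% in every replicate; inconclusive = best replicate reaches 50% inhibition but some replicates fall short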
ERp5 block: inhibitors of human ERp5. ERp5 insulin aggregation, absorbance 650 nm, 90 min. inhibition, % at 9.99 µM. 0.05% of 350,000 active;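 active = mean replicate inhibition above about 25%, with every replicate also reaching it, limit read from the data, passing the limit was not always enough; inconclusive = only one of those two criteria met; inactive = neither criterion met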
Target sequence (Q15084 whole entry, looked up): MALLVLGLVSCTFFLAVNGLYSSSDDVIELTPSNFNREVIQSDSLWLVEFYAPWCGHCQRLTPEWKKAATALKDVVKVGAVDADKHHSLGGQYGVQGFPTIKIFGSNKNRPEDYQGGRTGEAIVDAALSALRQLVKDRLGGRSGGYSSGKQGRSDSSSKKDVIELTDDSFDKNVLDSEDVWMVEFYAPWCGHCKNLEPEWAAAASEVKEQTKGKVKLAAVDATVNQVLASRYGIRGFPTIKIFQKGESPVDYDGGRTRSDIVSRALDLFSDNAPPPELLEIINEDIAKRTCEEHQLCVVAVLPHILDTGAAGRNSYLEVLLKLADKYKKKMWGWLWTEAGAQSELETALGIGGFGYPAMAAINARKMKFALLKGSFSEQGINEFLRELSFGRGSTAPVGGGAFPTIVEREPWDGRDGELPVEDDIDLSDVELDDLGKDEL
PDI inh: inhibitors of human protein disulfide isomerase. AID 588391. inhibition, % at 10 µM. PDI insulin aggregation turbidity, A650, 90 min. 0.052% of 350,000 active. P07237;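 active = mean inhibition across replicates of 30% or more, whatever share of single replicates reach that level; inconclusive = mean inhibition below 30% while every single replicate reaches 30%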
SIRT5 inh: blocks human SIRT5 desuccinylation of peptide. 1.1% of 330,000 active. AID 652115. Q9NXA8. inhibition, % at 15 µM. Purified SirT5, succinyl-peptide AMC, trypsin-coupled fluorescence; in the data active = inhibition above about 15%; inconclusive = no clear call, values can overlap the other calls
A number is an active result; i = inactive; ? = inconclusive; nt = no result shown; ! = not active in a repeat. Sampled rows, rich in hits. Any-hit rate of the full collection: about 2.3%.

SMILES	DENV2 CPE rescue	Rtt109 Vps75	ERp5 block	PDI inh	SIRT5 inh
O=C(O)Cc1ccc(Nc2cnn(C34CC5CC(CC(CC(=O)O)(C5)C3)C4)c(=O)c2Cl)cc1	i	i	i	i	15
c1ccc(CCn2nnc3ccccc32)cc1	i	i	i	i	20
N#C[C@@H]1[C@@H](c2ccc(C#Cc3ccccc3F)cc2)[C@H](CO)N1C(=O)C1CCC1	30	nt	i	nt	i
CC(C)Cn1c(N)c(C(=O)COC(=O)c2cc(-c3ccccc3)nc3ccccc23)c(=O)n(C)c1=O	30	i	i	i	nt
C[C@H]1CN([C@@H](C)CO)C(=O)Cc2cc(NC(=O)Cc3ccccc3)ccc2O[C@H]1CN(C)Cc1ccc(Oc2ccccc2)cc1	i	nt	i	nt	17
CC1C(=O)N(Cc2cn(CCC3OCCO3)nn2)CCS(=O)(=O)N1Cc1ccc(-c2cccc(N(C)C)c2)cc1 (stereo not given)	20.8	nt	i	i	i
CC1CN(C(=S)SCCN2Cc3ccccc3C2=O)CC(C)O1 (stereo not given)	i	i	i	i	i
O=C(C[C@@H]1CC[C@@H]2[C@H](COC[C@@H](O)CN2Cc2ccc(Oc3ccccc3)cc2)O1)N1CCCCC1	24	nt	i	nt	i
C/C=C/c1ccc2c(c1)O[C@H](CN(C)CC1CCCC1)[C@@H](C)CN([C@H](C)CO)S2(=O)=O	i	nt	i	nt	15
CCc1ccc(N2CCN(CCNC(=O)Nc3ccc(OC)cc3)CC2)cc1	i	i	i	i	i
O=C(C[C@H]1C=C[C@@H](NC(=O)C2CCC2)[C@@H](CO)O1)NCC1CC1	58	nt	i	nt	i
C[C@@H]1CN([C@@H](C)CO)C(=O)Cc2cc(NS(=O)(=O)c3ccc(Cl)cc3)ccc2O[C@H]1CN(C)Cc1ccc(Oc2ccccc2)cc1	i	nt	i	nt	24
C[C@@H]1CN([C@H](C)CO)C(=O)c2cc(NS(=O)(=O)c3cn(C)cn3)ccc2O[C@H]1CN(C)S(C)(=O)=O	i	nt	i	nt	i
CN(C)CC(=O)N[C@@H]1CC[C@H](CCn2cc(C3CC3)nn2)O[C@@H]1CO	i	nt	i	nt	i
C[C@@H]1CN([C@H](C)CO)C(=O)c2cc(NC(=O)Cc3ccccc3)ccc2O[C@@H](C)CCCCO[C@@H]1CN(C)C(=O)C1CCCCC1	i	nt	i	nt	i
O=C1CC(Sc2cccs2)C(=O)N1c1ccccc1 (stereo not given)	i	i	nt	i	i
COc1ccc(CC(=O)c2ccc(O)cc2O)cc1	76	i	i	nt	i
COc1ccccc1NC(=O)N[C@@H]1CC[C@@H](CCNC(=O)Cc2ccccn2)O[C@@H]1CO	i	nt	i	nt	i
O=C(N=Nc1c(O)[nH]c2ccc([N+](=O)[O-])cc12)c1cc(-c2ccccc2Cl)nc2ccccc12	i	i	i	i	23
C[C@@H]1CCCCO[C@H](CN(C)C(=O)NC2CCCCC2)[C@H](C)CN([C@@H](C)CO)C(=O)c2cc(NC(=O)Nc3ccc(C(F)(F)F)cc3)ccc2O1	64	nt	i	nt	i
O=C(CSc1ccc2nnc(-c3ccccn3)n2n1)Nc1ccccc1	71	i	i	i	i
C[C@H]1CN([C@@H](C)CO)C(=O)c2cc(NC(=O)C3CC3)ccc2O[C@H]1CN(C)C	i	nt	i	nt	i
C[C@@H]1CCCCO[C@@H](CN(C)C(=O)c2ccccc2)[C@@H](C)CN([C@@H](C)CO)C(=O)c2cc(NS(=O)(=O)c3ccc(Cl)cc3)ccc2O1	21.1	nt	i	nt	i
C[C@H]1CCCCO[C@H](CN(C)S(=O)(=O)c2cn(C)cn2)[C@@H](C)CN([C@@H](C)CO)C(=O)c2cc(NC(=O)Nc3ccccc3)ccc2O1	i	nt	i	nt	i
CN(C)CC(=O)Nc1ccc2c(c1)[C@@H]1C[C@@H](CC(=O)NCc3cc(F)ccc3F)O[C@H](CO)[C@@H]1O2	i	nt	i	nt	i
SMILES	DENV2 CPE rescue	Rtt109 Vps75	ERp5 block	PDI inh	SIRT5 inh
O=C1c2cccc([N+](=O)[O-])c2C(=O)N1c1ccccc1	i	nt	i	i	i
COc1cccc(S(=O)(=O)N2CCCCN3[C@H](CO)[C@H](c4ccc(C#CC(C)C)cc4)[C@@H]3C2)c1	i	nt	i	nt	i
COc1ccc(CN(C)C[C@H]2Oc3c(NC(=O)Nc4ccc(C(F)(F)F)cc4)cccc3C(=O)N([C@H](C)CO)C[C@H]2C)cc1	i	nt	i	nt	i
CCC(=O)N1CCC2(CC1)CN(C(=O)Nc1ccc(F)cc1)[C@H](CO)c1c2c2ccc(OC)cc2n1C	i	nt	i	nt	i
O=C(C1CC1)N1C[C@@H]2N[C@H](C1)C2c1ccc(-c2cccc(F)c2)cc1 (stereo not given in full)	59!	nt	nt	nt	nt
COc1ccc(N2C(=O)CC(Sc3nc4ccccc4s3)C2=O)cc1 (stereo not given)	i	i	i	i	i
COc1ccc(C(CC(=O)N2CCCC2)c2c(OC)cc(OC)c3c(-c4ccccc4)cc(=O)oc23)cc1 (stereo not given)	i	i	i	i	nt
O=C(NCCC1CCCCN1S(=O)(=O)c1ccccc1)C(=O)NCc1ccccn1 (stereo not given)	92	i	i	i	i
Clc1ccc(OCCn2ccnc2)c(Cl)c1	nt	i	nt	i	nt
CNC[C@@H]1Oc2cc(C#CC(C)(C)O)ccc2S(=O)(=O)N([C@@H](C)CO)C[C@H]1C	i	nt	i	nt	i
Cc1ccc(OCc2nc(-c3ccccn3)no2)cc1	i	i	i	i	16
NC(=O)C1CCN(CC(O)COc2ccc(-c3ccccc3)cc2)CC1 (stereo not given)	50	i	i	i	i
Cc1ccc([C@@H]2[C@@H]3C(=O)N(c4ccccc4)C(=O)[C@@H]3[C@]3(C)C(=O)N(CC4CC4)CC(=O)N23)o1	50	i	i	i	i
COc1ccc2c3c(n(C)c2c1)[C@H](CO)N(C(=O)c1ccccc1)CC31CN(C(=O)c2ccccc2)C1	i	nt	i	nt	i
O=C(N[C@@H]1CC[C@@H](CCNC(=O)C2CCCCC2)O[C@H]1CO)c1ccncc1	i	nt	i	nt	i
CCOC(=O)C1CCc2c(ccc3ccccc23)N1CCC#N (stereo not given)	i	nt	i	i	35
O=C(C[C@H]1C[C@@H]2c3cc(NS(=O)(=O)c4ccc(F)cc4)ccc3O[C@@H]2[C@H](CO)O1)NC1CCCCC1	i	nt	i	nt	i
CCCN1[C@H](C(=O)OC)[C@@H](CO)[C@@H]2Cn3c(ccc(C4=CCCC4)c3=O)[C@@H]21	84	nt	i	nt	i
Cc1noc(C)c1NC(=O)Nc1cccc2c1O[C@H](CN(C)Cc1ccc3c(c1)OCO3)[C@@H](C)CN([C@@H](C)CO)C2=O	21	nt	i	nt	i
CCCN1[C@H](C(=O)N[C@@H](C)c2ccccc2)[C@@H](CO)[C@@H]2Cn3c(cccc3=O)[C@@H]21	i	nt	i	nt	i
C[C@@H]1CN([C@H](C)CO)C(=O)c2cccc(NS(=O)(=O)c3ccccc3)c2O[C@H]1CN(C)Cc1ccc(Oc2ccccc2)cc1	i	nt	i	nt	i
CN1C(=O)c2cc(NC(=O)c3ccc(F)cc3)ccc2OC[C@H]2O[C@H](CC(=O)O)CC[C@H]21	35	nt	i	nt	i
COc1cccc(S(=O)(=O)Nc2ccc3c(c2)OC[C@@H](C)N(Cc2cc(F)ccc2F)C[C@@H](C)[C@H](OC)CN(C)C3=O)c1	i	nt	i	nt	20

Source: PubChem
